Laboratory results: PubChem BioAssay AID1159580 (chemical genetic matrix, 2015)
The whole screen tested about 5,500 compounds, of which about 2,000 (36%) were called active. Inconclusive results (about 18%) are left out. No stated cut-off is given here; in the data, active means normalized growth mostly below about 0.91 (no sharp cut-off); inconclusive means no clear call, values can overlap the other calls; inactive means mostly above about 0.92. The list shows a part of the results.

Assay: chemical genetic growth profiling, strain panel (AID 1159580);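 further: tested at 20 µM; growth read once vehicle control cultures reached saturation at 30 °C; 1 = growth at the plate median or of vehicle wells; lower values mean less growth of the strain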
Conditions: growth OD

Measured: normalized growth

C=C[C@H]1CN2CC[C@H]1C[C@H]2[C@H](O)c1ccnc2ccccc12
inactive: S. cerevisiae deletion strains, locus YJR075W, strain HOC1, active compounds read low 1.02 | S. cerevisiae deletion strains, locus YKL009W, strain mrt4, active compounds read low 1.01 | S. cerevisiae deletion strains, locus YKL068W, active compounds read low 0.982 | S. cerevisiae deletion strains, locus YKL085W, strain MDH1 (second series), active compounds read low 0.991 | S. cerevisiae deletion strains, locus YKL085W, strain MDH1, active compounds read low 0.991 | S. cerevisiae deletion strains, locus YKL160W, strain elf1, active compounds read low 0.989 | S. cerevisiae deletion strains, locus YKL190W, strain CNB1, active compounds read low 0.986 | S. cerevisiae deletion strains, locus YKR001C, strain vps1, active compounds read low 0.967 | S. cerevisiae deletion strains, locus YKR026C, strain gcn3, active compounds read low 1 | S. cerevisiae deletion strains, locus YKR091W, strain srl3, active compounds read low 1 | S. cerevisiae deletion strains, locus YLL001W, strain dnm1, active compounds read low 0.972 | S. cerevisiae deletion strains, locus YLL026W, active compounds read low 0.994 | S. cerevisiae deletion strains, locus YLL041C, strain sdh2, active compounds read low 1 | S. cerevisiae deletion strains, locus YLR027C, strain aat2, active compounds read low 1 | S. cerevisiae deletion strains, locus YLR039C, strain RIC1, active compounds read low 0.99 | S. cerevisiae deletion strains, locus YLR058C, strain SHM2, active compounds read low 1 | S. cerevisiae deletion strains, locus YLR102C, strain apc9, active compounds read low 0.976 | S. cerevisiae deletion strains, locus YLR113W, strain HOG1, active compounds read low 0.941 | S. cerevisiae deletion strains, locus YLR221C, strain rsa3, active compounds read low 0.989 | S. cerevisiae deletion strains, locus YLR258W, strain gsy2, active compounds read low 1.01 | S. cerevisiae deletion strains, locus YLR262C, strain YPT6 (second series), active compounds read low 0.975 | S. cerevisiae deletion strains, locus YLR262C, strain YPT6, active compounds read low 0.966 | S. cerevisiae deletion strains, locus YLR268W, strain sec22, active compounds read low 0.981 | S. cerevisiae deletion strains, locus YLR320W, strain mms22, active compounds read low 0.999 | S. cerevisiae deletion strains, locus YLR330W, strain CHS5, active compounds read low 1 | S. cerevisiae deletion strains, locus YLR342W, strain FKS1 (second series), active compounds read low 0.995 | S. cerevisiae deletion strains, locus YLR342W, strain FKS1, active compounds read low 0.985 | S. cerevisiae deletion strains, locus YLR357W, strain rsc2, active compounds read low 0.986 | S. cerevisiae deletion strains, locus YLR370C, strain arc18, active compounds read low 0.995 | S. cerevisiae deletion strains, locus YLR371W, strain rom2, active compounds read low 0.967 | S. cerevisiae deletion strains, locus YLR384C, strain iki3, active compounds read low 0.988 | S. cerevisiae deletion strains, locus YLR418C, strain cdc73, active compounds read low 1.03 | S. cerevisiae deletion strains, locus YML016C, strain PPZ1, active compounds read low 1.01 | S. cerevisiae deletion strains, locus YML032C, strain rad52, active compounds read low 0.97 | S. cerevisiae deletion strains, locus YML120C, strain ndi1, active compounds read low 0.992 | S. cerevisiae deletion strains, locus YML124C, strain tub3, active compounds read low 0.975 | S. cerevisiae deletion strains, locus YMR058W, strain fet3, active compounds read low 0.983 | S. cerevisiae deletion strains, locus YMR078C, strain ctf18, active compounds read low 0.965 | S. cerevisiae deletion strains, locus YMR125W, strain sto1, active compounds read low 1 | S. cerevisiae deletion strains, locus YMR129W, active compounds read low 1 | S. cerevisiae deletion strains, locus YMR205C, strain PFK2, active compounds read low 1 | S. cerevisiae deletion strains, locus YMR223W, strain ubp8, active compounds read low 0.978 | S. cerevisiae deletion strains, locus YMR231W, strain pep5, active compounds read low 0.995 | S. cerevisiae deletion strains, locus YMR263W, strain SAP30, active compounds read low 0.987 | S. cerevisiae deletion strains, locus YMR307W, strain GAS1, active compounds read low 0.986 | S. cerevisiae deletion strains, locus YNL067W, strain RPL9B, active compounds read low 1.01 | S. cerevisiae deletion strains, locus YNL071W, strain lat1, active compounds read low 1 | S. cerevisiae deletion strains, locus YNL128W, strain TEP1, active compounds read low 1.03 | S. cerevisiae deletion strains, locus YNL153C, strain GIM3, active compounds read low 1.01 | S. cerevisiae deletion strains, locus YNL183C, strain NPR1, active compounds read low 0.927 | S. cerevisiae deletion strains, locus YNL209W, strain ssb2, active compounds read low 1.01 | S. cerevisiae deletion strains, locus YNL233W, strain BNI4, active compounds read low 0.999 | S. cerevisiae deletion strains, locus YNL248C, strain rpa49, active compounds read low 1.02 | S. cerevisiae deletion strains, locus YNL250W, strain rad50, active compounds read low 0.989 | S. cerevisiae deletion strains, locus YNL271C, strain bni1, active compounds read low 0.993 | S. cerevisiae deletion strains, locus YNL298W, strain CLA4, active compounds read low 0.98 | S. cerevisiae deletion strains, locus YNL307C, strain MCK1, active compounds read low 0.981 | S. cerevisiae deletion strains, locus YNL322C, strain KRE1 (second series), active compounds read low 0.99 | S. cerevisiae deletion strains, locus YNL322C, strain KRE1, active compounds read low 1 | S. cerevisiae deletion strains, locus YNR049C, strain mso1, active compounds read low 1 | S. cerevisiae deletion strains, locus YNR052C, strain pop2, active compounds read low 0.959 | S. cerevisiae deletion strains, locus YOL006C, strain TOP1, active compounds read low 1.07 | S. cerevisiae deletion strains, locus YOL012C, strain htz1 0.823 | S. cerevisiae deletion strains, locus YOL147C, strain pex11, active compounds read low 0.971 | S. cerevisiae deletion strains, locus YOR001W, strain rrp6, active compounds read low 0.978 | S. cerevisiae deletion strains, locus YOR061W, strain CKA2, active compounds read low 1.01 | S. cerevisiae deletion strains, locus YOR069W, strain VPS5, active compounds read low 1.01 | S. cerevisiae deletion strains, locus YOR070C, strain gyp1, active compounds read low 1 | S. cerevisiae deletion strains, locus YOR080W, strain dia2, active compounds read low 0.99 | S. cerevisiae deletion strains, locus YOR083W, strain WHI5, active compounds read low 0.948 | S. cerevisiae deletion strains, locus YOR106W, strain vam3, active compounds read low 0.994 | S. cerevisiae deletion strains, locus YOR136W, strain idh2, active compounds read low 0.973 | S. cerevisiae deletion strains, locus YOR144C, strain elg1, active compounds read low 0.972 | S. cerevisiae deletion strains, locus YOR184W, strain ser1, active compounds read low 0.977 | S. cerevisiae deletion strains, locus YOR231W, strain MKK1, active compounds read low 0.972 | S. cerevisiae deletion strains, locus YOR265W, strain rbl2, active compounds read low 0.994 | S. cerevisiae deletion strains, locus YOR270C, strain vph1, active compounds read low 1.02 | S. cerevisiae deletion strains, locus YOR290C, strain snf2, active compounds read low 0.996 | S. cerevisiae deletion strains, locus YOR316C, strain cot1, active compounds read low 0.984 | S. cerevisiae deletion strains, locus YPL051W, strain arl3, active compounds read low 1 | S. cerevisiae deletion strains, locus YPL055C, strain LGE1, active compounds read low 1.01 | S. cerevisiae deletion strains, locus YPL078C, strain atp4, active compounds read low 0.99 | S. cerevisiae deletion strains, locus YPL106C, strain sse1, active compounds read low 0.994 | S. cerevisiae deletion strains, locus YPL240C, strain hsp82, active compounds read low 1.01 | S. cerevisiae deletion strains, locus YPL241C, strain CIN2, active compounds read low 0.992 | S. cerevisiae deletion strains, locus YPL256C, strain CLN2, active compounds read low 0.97 | S. cerevisiae deletion strains, locus YPR119W, strain clb2, active compounds read low 0.98 | S. cerevisiae deletion strains, locus YPR141C, strain kar3, active compounds read low 0.983 | S. cerevisiae deletion strains, locus YPR163C, strain tif3, active compounds read low 0.977 | S. cerevisiae deletion strains, locus YPR167C, strain met16, active compounds read low 0.989 | S. cerevisiae deletion strains, strain wtn01, active compounds read low 0.976 | S. cerevisiae strains, strain wild type, active compounds read low 1
